ALOX12 inh = Primary qHTS assay for inhibitors of human arachidonate 12S-lipoxygenase (ALOX12): Round 2 | Polyunsaturated fatty acid lipoxygenase ALOX12 (Homo sapiens), P18054 | purified 12hLO, xylenol orange hydroperoxide absorbance | Potency, µM (titrated, usually from 108 µM), actives largely listed as inhibitors | 580,000 compounds, 1.1% hits
Target sequence (P18054 whole entry, looked up): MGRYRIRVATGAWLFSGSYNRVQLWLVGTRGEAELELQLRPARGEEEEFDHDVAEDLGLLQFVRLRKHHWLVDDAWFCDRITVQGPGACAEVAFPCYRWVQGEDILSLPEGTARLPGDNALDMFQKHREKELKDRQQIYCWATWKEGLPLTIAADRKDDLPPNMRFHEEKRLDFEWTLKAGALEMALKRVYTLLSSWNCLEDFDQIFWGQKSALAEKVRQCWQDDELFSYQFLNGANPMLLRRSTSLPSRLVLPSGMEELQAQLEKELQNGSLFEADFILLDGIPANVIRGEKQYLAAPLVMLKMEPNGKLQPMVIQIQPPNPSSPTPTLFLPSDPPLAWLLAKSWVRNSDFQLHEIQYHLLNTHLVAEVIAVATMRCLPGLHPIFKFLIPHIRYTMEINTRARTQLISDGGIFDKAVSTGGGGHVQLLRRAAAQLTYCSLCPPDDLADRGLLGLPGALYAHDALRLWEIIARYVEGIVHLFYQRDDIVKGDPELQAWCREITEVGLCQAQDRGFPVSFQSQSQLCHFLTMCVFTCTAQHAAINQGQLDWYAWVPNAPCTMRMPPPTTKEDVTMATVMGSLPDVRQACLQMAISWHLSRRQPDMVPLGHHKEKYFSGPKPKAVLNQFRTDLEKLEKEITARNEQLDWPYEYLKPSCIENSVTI
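Purified human 12hLO (150 nM final) in 25 mM Hepes, 0.01% Triton X-100, pH 7.0 was preincubated 15 min at room temperature with compound. Then 40 uM arachidonic acid was added, 30 min. Hydroperoxide was read by Fe-XO absorbance ratio 573/405 nm.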
IL1B secr inh = qHTS for Inhibitors of Inflammasome Signaling: IL-1-beta AlphaLISA Primary Screen; 360,000 compounds, 4.7% hits; activity change, % at 57.5 µM; AID 743279, 2014; THP-1 LPS/ATP IL-1B secretion, AlphaLISA, 16 h; stronger effect = lower value; in the data active = activity change below about -50%; inconclusive = mostly about -30% to -49%
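THP-1 cells pretreated 1 hr with compounds (up to 57.5 uM final), then stimulated with LPS (250 ng/mL final) plus ATP (1.25 mM final); secreted IL-1B measured by AlphaLISA after 16 hr, decreased signal indicating inhibition.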
DT40 TDP1 CPT = qHTS for Inhibitors of human tyrosyl-DNA phosphodiesterase 1 (TDP1): qHTS in cells in presence of CPT; Potency, µM (titrated, usually from 46.2 µM), most hits filed as inhibitors; chicken DT40 Tdp1-/-;hTDP1 cells + 20 nM CPT, ATP luminescence, 48 h; 420,000 compounds, 12% hits; also: nearly all actives have a fitted effect of over 55% in size
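Cell growth measured by CellTiter-Glo luminescence after a minimum 48 h, 37 C compound exposure with 20 nM CPT in Tdp1-knockout DT40 cells stably expressing hTDP1, seeded 400/well; qHTS titration format.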
HT1080NT lethal = qHTS for induction of synthetic lethality in tumor cells producing 2HG: qHTS for the HT-1080-NT fibrosarcoma cell line. 360,000 compounds, 1.6% hits. Potency, µM (titrated, usually from 46.1 µM), usual class: cytotoxic. HT-1080-NT fibrosarcoma viability, CellTiter-Glo ATP luminescence, 48 h;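 also: NT is the 2HG producing partner of a matched IDH1 knockdown line; nearly all actives have a fitted effect of over 55% in size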
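Read-out is CellTiter-Glo luminescence after 10 minutes at room temperature, following 48 hours' compound treatment of HT-1080-NT cells (750 cells/well, RPMI, 5% FBS, 37 degrees C).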
DT40 TDP1 no CPT = qHTS for Inhibitors of human tyrosyl-DNA phosphodiesterase 1 (TDP1): qHTS in cells in absence of CPT. DT40 Tdp1-/- hTDP1 cells, no CPT, ATP luminescence, 48 h. Potency, µM (series often up to 46.2 µM), most hits filed as inhibitors. 420,000 compounds, 15% hits. AID 686978, 2013; also: nearly all actives have a fitted effect of over 55% in size
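Camptothecin absent (DMSO only). Human TDP1-complemented DT40 knockout cells, 400 cells/well, 37 °C for minimum 48 hr; ATP measured via CellTiter-Glo, 30 min dark incubation, luminescence.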
HT1080 IDH1KD tx = qHTS for induction of synthetic lethality in tumor cells producing 2HG: qHTS for the HT-1080-IDH1KD cell line. HT-1080 IDH1 knockdown viability, ATP luminescence, 48 h. Potency, µM (series often up to 46.1 µM), most hits filed as cytotoxic. 360,000 compounds, 2% hits
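CellTiter-Glo luminescence after 48 h compound exposure at 37 degrees C of IDH1-knockdown HT-1080 cells in 5% FBS RPMI. %Activity scaled between DMSO wells and cell-free media wells, with curves fitted and assigned curve classes.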
A number is an active result; n = inactive; u = inconclusive; x = no result shown. The full list was thinned out, with hits kept by preference. Unless noted, calls follow the shape of the dose curve; as a rule, active = well fitted curve in the direction sought with a large enough effect; inconclusive = small, poorly fitted or top-dose-only effect, or another doubt; inactive = no such curve, though single readings can be large; an effect the other way counts as inactive or inconclusive.

SMILES	ALOX12 inh	IL1B secr inh	DT40 TDP1 CPT	HT1080NT lethal	DT40 TDP1 no CPT	HT1080 IDH1KD tx
COc1ccc(-c2nc(C3CC(=O)N(c4ccc(F)c(Cl)c4)C3)no2)c(C)c1 (stereo unspecified)	n	x	x	x	x	x
CC1(C)OC(c2ccccc2O)OC1(C)C	n	x	x	x	x	x
COCCN(C(=O)c1cccc(N2C(=O)CCC2=O)c1)c1nc(-c2ccc([N+](=O)[O-])cc2)cs1	n	n	u	n	21µM	n
CC1(C)C(=O)N(c2ccccc2)C1c1ccccc1O (stereo unspecified)	n	n	u	u	16µM	u
COc1cccc(-c2nnc(SCC(=O)N(C)c3ccccc3)o2)c1	n	x	u	x	10µM	x
CCOc1ccc(NC(=O)c2c(NCc3cccs3)sc3c2CCC(C)C3)cc1 (stereo unspecified)	n	x	u	x	u	x
COc1ccc(Nc2nc3ccc(C)cc3nc2-n2nc(C)cc2C)cc1	n	x	x	x	x	x
CCOc1ccc(OCC)c(S(=O)(=O)Nc2ccc(-c3cn4ccc(C)nc4n3)cc2)c1	n	x	x	x	x	x
COc1ccc(CCNC(=O)Cn2c(=O)nc(-c3ccccc3)c3cc(Cl)ccc32)cc1OC	n	x	u	x	u	x
CC(=O)Nc1ccc(C(=O)N2CCCC(c3cc(C(=O)Nc4ccccc4)no3)C2)cc1 (stereo unspecified)	n	n	u	n	n	n
Cc1cc2nnc(SCC(=O)NCc3cccs3)n2c2ccccc12	n	n	n	n	n	n
COCCn1c(C)cc(C(=O)COC(=O)c2ccccc2Br)c1C	n	n	n	n	u	n
O=[N+]([O-])c1cc(Br)c(OCc2nnc(-c3ccccc3)o2)c(Br)c1	n	n	n	n	u	n
CCCNC(=S)Nc1c(C)n(C)n(-c2ccccc2)c1=O	n	n	n	n	n	n
Cc1ccc(-c2nnc(-c3ccc(NC(=O)c4ccco4)cc3)o2)cc1	n	n	23µM	n	21µM	n
O=C(NCC1CC1)C1(C(F)(F)F)CC(CCCO)CCCO1 (stereo unspecified)	n	n	n	n	n	n
Cc1cc(COc2ccc(C(=O)c3ccccc3)cc2)on1	n	x	x	x	x	x
COC(=O)N1C(=O)[C@](c2ccccc2)(C2CCCCC2)N1C(=O)OC	n	-74.6	u	n	n	n
O=C(CC[C@@H]1CNC(=O)[C@@H]2C[C@H](NC(=O)Nc3cccc(Cl)c3)CN12)NCc1cccnc1	45µM	x	x	x	x	x
CC1(C)CN(C(=O)CSC23CC4CC(CC(C4)C2)C3)CC1(C)O (stereo unspecified)	n	x	x	x	x	x
COc1ccc(-n2c(SCC(=O)NCc3ccc(C)cc3)nc3n[nH]c(C)c3c2=N)cc1	n	x	6.5µM	x	4.1µM	x
O=C(CSc1nnc(-c2ccc3c(c2)OCO3)o1)Nc1ncc(C(F)(F)F)cc1Cl	n	n	u	n	16.4µM	n
COc1ccc(CCCc2nnc(SCC(=O)Nc3nc(C)cs3)n2C)cc1C	n	n	u	n	26µM	n
N#CC(C(=O)Nc1ccccc1Cl)C(=O)c1ccc(Cl)cc1 (stereo unspecified)	n	x	x	x	x	x
CCn1nnnc1SCC(=O)N1c2ccccc2NC(=O)CC1C (stereo unspecified)	n	n	n	n	n	n
SMILES	ALOX12 inh	IL1B secr inh	DT40 TDP1 CPT	HT1080NT lethal	DT40 TDP1 no CPT	HT1080 IDH1KD tx
O=C(NC[C@H]1O[C@H](Cc2cc(CN3CCOCC3)on2)CC[C@@H]1O)c1cccc(F)c1	n	x	x	x	x	x
CCCCN(C)c1ncnc2c1sc1nc(-c3ccco3)c3c(c12)CC(C)(C)OC3	n	x	x	x	x	x
COC(=O)C1=C(C)N=C2SC=C(CC(=O)Nc3ccc(C)cc3)N2C1c1cccc(OC)c1 (stereo unspecified)	n	x	x	x	x	x
NC(=O)/C(=C/c1ccco1)NC(=O)/C=C/c1ccccc1	u	n	n	n	n	n
CCOC(=O)CC1(C)N(S(=O)(=O)c2ccc(C)cc2)c2ccccc2N1S(=O)(=O)c1ccc(C)cc1	n	n	u	n	14.6µM	n
O=C1OC(c2cccs2)=N/C1=C/c1ccc(-c2cccc(C(=O)O)c2)o1	u	n	u	n	u	n
CN1CCN(C(C(=O)N(C)CCC(F)(F)F)c2ccccc2)CC1 (stereo unspecified)	n	x	x	x	x	x
C=CCC[C@@H](Cc1ccc(F)cc1)C(=O)OCCNC(=O)[C@@H](CC=C)CC(=O)N[C@H](CO)Cc1ccccc1	n	n	20.6µM	n	u	n
COc1ccc2cc3cc(C(=O)N4CCN(c5ccccn5)CC4)oc3nc2c1	n	n	u	n	18µM	n
CCOc1ccc(S(=O)(=O)N(C)c2ccc(OCC(=O)NCC3CCCCC3)cc2)cc1	n	u	16.4µM	n	20.6µM	n
CCc1cccc(OCCCCNCCCOC)c1	n	n	n	n	n	n
Nc1sccc1C(=O)NCCN1CCOCC1	n	n	n	n	n	n
CCOC(=O)c1cccc(NC(=O)c2cc(C)nc3c2c(C)nn3-c2ccc(C)cc2)c1	n	x	u	x	21µM	x
COc1cccc(-c2noc(CC3CCN(C(=O)CCCc4ccccc4)CC3)n2)c1	n	x	x	x	x	x
O=C(Nc1cc(C(F)(F)F)cc(C(F)(F)F)c1)c1ccc(Cn2cc(C(F)(F)F)ccc2=O)cc1	n	n	20.6µM	n	16.4µM	n
O=C(NCCC(=O)N1CCCCCC1)c1cc(=O)[nH]c2ccccc12	n	x	x	x	x	x
COc1ccc(Cn2nnnc2C(c2ccc(F)cc2)N2CCN(C3CCCC3)CC2)cc1 (stereo unspecified)	n	n	u	n	u	n
CC(=O)c1cccc(-c2ccnc3c2CC(C(=O)NCc2cccs2)O3)c1 (stereo unspecified)	n	n	0.73µM	u	0.73µM	u
COC(=O)c1ccc(CSc2ccc3nnc(-c4ccc(OC)c(OC)c4)n3n2)o1	n	n	u	n	10µM	n
COc1ccc(OC)c(-n2c(=O)c3ccccc3c3ccccc3c2=O)c1	n	-89.3	n	n	n	n
COc1ccc(N2CCN(C(c3cccs3)c3nnnn3C3CCCC3)CC2)cc1 (stereo unspecified)	n	n	21µM	n	16µM	n
COc1ccc(-c2nnc(SCC(=O)N(Cc3ccccc3)C(C)(C)C)o2)cc1OC	n	u	23µM	n	13µM	n
O=C(c1ccc(F)cc1)N1CCCC(c2nc(C3CCOCC3)no2)C1 (stereo unspecified)	n	x	x	x	x	x
OC(c1cccc(F)c1)c1ncc(-c2ccc(Oc3ccccc3)cc2)[nH]1 (stereo unspecified)	n	n	u	16µM	u	u
CC1(C)CC2CC(C)(CN2C(=O)COC(=O)c2ccc(Cl)cc2N)C1 (stereo unspecified)	n	n	n	n	23µM	n
